# Screens: PubChem, several laboratories
# Many of the other results were omitted from the sample, so hits are more common in it than they were.
# hDAT+cocaine – human DAT dopamine uptake with cocaine, either direction; Q01959; LLC-PK1 hDAT cells, [14C]-dopamine uptake with cocaine IC80; actives deviate in either direction; B-score at 10 µM; 1.3% of 110,000 active; AID 449768;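 active = Z score or B-score, a plate-position-corrected score, falls beyond the plate's 99.7% confidence bounds, in either direction; inactive = both scores lie inside the 99.7% bounds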;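 note: scored against the spread of the other compound wells on the same plate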
# Target sequence (Q01959 whole entry, looked up): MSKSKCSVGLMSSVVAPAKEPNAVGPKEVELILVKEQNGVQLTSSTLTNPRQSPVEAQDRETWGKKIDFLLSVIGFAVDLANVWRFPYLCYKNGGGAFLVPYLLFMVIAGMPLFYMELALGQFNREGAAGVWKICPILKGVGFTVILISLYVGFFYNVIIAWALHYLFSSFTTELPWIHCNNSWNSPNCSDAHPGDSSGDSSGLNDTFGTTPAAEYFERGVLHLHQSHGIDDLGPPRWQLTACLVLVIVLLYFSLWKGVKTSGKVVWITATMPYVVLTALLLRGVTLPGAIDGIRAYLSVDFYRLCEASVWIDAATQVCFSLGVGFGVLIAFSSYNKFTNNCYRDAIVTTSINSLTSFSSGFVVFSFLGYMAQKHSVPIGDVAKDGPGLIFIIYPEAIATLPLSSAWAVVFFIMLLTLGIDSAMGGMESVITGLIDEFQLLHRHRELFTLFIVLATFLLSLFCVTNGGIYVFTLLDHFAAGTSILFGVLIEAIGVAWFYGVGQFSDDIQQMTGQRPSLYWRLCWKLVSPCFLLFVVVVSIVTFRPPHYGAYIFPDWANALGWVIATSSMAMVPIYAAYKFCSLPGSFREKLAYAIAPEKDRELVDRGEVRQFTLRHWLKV
# BAP1 inh – inhibitors of human BAP1 deubiquitinase. recombinant BAP1, Ub-AMC hydrolysis fluorescence kinetic; active compounds read low. calls only at 20 µM. 0.48% of 72,000 active. AID 436;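 active = activity remaining at or below 50% of control, provided the compound also passes the data quality filters; inactive = the rest, including low values that fail the filters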;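 note: 100% = DMSO wells rate and 0% = substrate alone blank rate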
# D1 mod – allosterically modulates the human D1 dopamine receptor; P21728; 5.9% of 58,000 active; B-score at 10 µM; HEK293 D1, CRE-luciferase, dopamine EC30 potentiation; actives deviate in either direction; AID 641;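 active = luminescence count or its row- and column-corrected plate score outside the 99.7% band of the plate's sample wells, on either side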
# Active calls of the source: *; i = inactive; nt = no result shown; + = active, no number.
SMILES,hDAT+cocaine,BAP1 inh,D1 mod
O=C(NCC1CCCO1)c1csc2c1CCCCC2 (stereo not drawn),-0.269,i,-3.31*
O=C(Nc1ccc(N2CCOCC2)c(Cl)c1)c1ccc(Br)o1,-1.08,i,-4.99*
O=C(NCCC1=CCCCC1)C(Cc1ccc([N+](=O)[O-])cc1)N1C(=O)c2ccccc2C1=O (stereo not drawn),nt,i,nt
Cc1noc(NS(=O)(=O)c2ccc(NC(=O)c3ccoc3C)cc2)c1C,1.15,i,-0.442
O=C(Nc1nc2ccccc2s1)C(=O)Nc1nc2ccccc2s1,nt,i,nt
CN1C(=O)C2(OCC(COc3ccc(Cl)cc3)O2)c2ccccc21 (stereo not drawn),-1.19,i,0.0143
O=C1CCCC2=C1C(c1cccs1)n1nc(SCc3ccccc3F)nc1N2 (stereo not drawn),2.76*,i,-0.0897
CC1=C(/C=C/C(C)=C/C=C/C(C)=C\C(=O)O)C(C)(C)CCC1,0.951,i,nt
Oc1ccc(N=CC=Cc2cccc(Br)c2)cc1-c1nc2ccccc2o1,nt,i,nt
O=C(Cn1nnc(-c2ccncc2)n1)N1CCc2ccccc21,-0.263,i,-0.422
O=C(Nc1nnc(-c2ccco2)s1)c1ccccc1,1.03,i,-4.51*
CCOC(=O)c1[nH]cnc1C(=O)Nc1cccc(N)n1,0.808,i,nt
COc1ccccc1NC(=O)C(Cc1ccc([N+](=O)[O-])cc1)N1C(=O)c2ccccc2C1=O (stereo not drawn),nt,i,nt
COc1ccc(C(=O)NCCSc2ccccn2)cc1,0.288,i,-5.33*
CCOC(=O)c1cc(CC)sc1NC(=O)c1ccc(N2CCN(CC)CC2)c([N+](=O)[O-])c1,nt,i,nt
COc1ccc2c(c1)C(=O)N(c1ccccc1)C(=O)C2,-0.528,nt,nt
CCOc1ccc(N2C(=O)CS/C2=N/NC(=O)COc2ccc3ccccc3c2)cc1,2.37*,nt,nt
O=C1c2ccc(Br)cc2C(=O)N1c1cccc(C(F)(F)F)c1,nt,i,nt
CC1(C)CC(=O)c2sc(N3CCCCC3)nc2C1,0.39,i,0.962
Cc1cccc(NC(=O)c2cnc3scc(C)n3c2=O)c1,-1.11,i,0.0785
C(=N\N1CCN(Cc2ccccc2)CC1)/c1cccs1,-0.652,nt,nt
COc1ccc(C(=O)Nc2cccc(C(F)(F)F)c2)cc1OC,nt,i,nt
CSc1oc(-c2ccco2)nc1S(=O)(=O)c1ccccc1,-1.55,i,nt
COc1ccc2nc(C(=O)O)sc2c1,nt,i,nt
COc1ccc(-n2nc3c(c2NC(=O)c2cc(OC)c(OC)c(OC)c2)CSC3)cc1,nt,i,nt
SMILES,hDAT+cocaine,BAP1 inh,D1 mod
CCN1C(=O)c2cccc3c(NS(=O)(=O)c4ccc([N+](=O)[O-])cc4)ccc1c23,nt,i,nt
COc1ccc(C=NC2=NN(c3cccc(C(F)(F)F)c3)CC2)cc1,nt,i,nt
CCN1CCN(Cc2ccc(NC(=O)Nc3ccccc3)cc2)CC1,-0.558,i,-5.76*
CC(=O)c1c(C)oc(C)c1CSCc1ccc(C(=O)O)o1,nt,i,-8.06*
COc1cc(-c2nc3cnccn3c2Nc2ccc3c(c2)OCCO3)ccc1O,0.0279,nt,-0.928
CC(=Nc1ccccc1)c1sc2ccccc2c1O,2.27*,nt,nt
CC(C)CCOC(=O)c1ccc(NC(=O)c2ccc([N+](=O)[O-])cc2)cc1,nt,i,nt
O=C(Nc1nc2ccccc2n1CCOc1ccc(Cl)cc1)c1ccco1,-0.697,i,-0.098
CC(O)CNc1nc2c(c(=O)n(C)c(=O)n2C)n1Cc1cccc(C(F)(F)F)c1 (stereo not drawn),1.83*,i,nt
COC(=O)Cn1cnc2c(C#N)c3n(c2c1=O)CCCCC3,-0.544,i,-0.474
Cc1ccnc(N2C(=O)c3ccc(Oc4ccc5c(c4)C(=O)N(c4cc(C)ccn4)C5=O)cc3C2=O)c1,nt,i,nt
O=C(c1ccc(Br)s1)N1CCN(C/C=C/c2ccccc2)CC1,0.571,nt,nt
Cc1cc(C)n(-c2ccc(C(=O)OCn3nnc4ccccc4c3=O)cc2)n1,-0.0986,i,nt
Cc1ccc(NC(=O)CC(O)(C(F)(F)F)C(F)(F)F)c(Br)c1,-3*,i,0.0255
CCOc1ccc(S(=O)(=O)Nc2ccc(Cl)cn2)c(C)c1C,0.686,i,-2.56*
CN(C)S(=O)(=O)c1cccc2nsnc12,-2.04*,i,0.00273
O=C(Nc1nccs1)c1cccc(Br)c1,nt,i,nt
CCOC(=O)N1CCN(C(=O)C2CCCCC2)CC1,-2.57*,nt,nt
Cc1cccc2cc(CN(Cc3ccco3)C(=O)NC3CCCCC3)c(=O)[nH]c12,2.44*,i,0.659
O=C(c1ccccc1)c1cc2c(ccc3ccccc32)oc1=O,nt,i,nt
CCCCOc1ccc(C2C(N3C(=O)c4ccccc4C3=O)C(=O)N2c2ccc(C)cc2)cc1 (stereo not drawn),nt,i,nt
CCCC[C@@H]1CCCO[C@@](C(=O)NCc2ccccn2)(C(F)(F)F)C1,3.08*,nt,nt
CCN1CCN(CCCNC(=O)C2c3ccccc3C(=O)N(C)C2c2ccc(OC)cc2)CC1 (stereo not drawn),-1.36,i,0.53
CC1(C)Cc2c(sc3ncn4nc(-c5ccco5)nc4c23)CO1,nt,i,5.93*
CCn1c(CNC(=O)COc2ccc(C(C)C)cc2)nnc1SCC(=O)Nc1ccccc1F,-0.144,nt,nt
SMILES,hDAT+cocaine,BAP1 inh,D1 mod
CCN1C=CC(=C2C(=O)c3ccccc3C2=O)C=C1,0.499,i,-8.81*
N#Cc1ccc(-c2ccccc2)nc1SCC(=O)c1ccccc1,nt,i,nt
COC(=O)c1cn(-c2ccccc2)nc1-c1ccncc1,1.79*,nt,nt
O=C(Nc1nc2ccccc2n1CCN1CCCCC1)c1ccco1,0.971*,i,-1.27
COCCNC(=O)c1ccccc1NC(=O)c1ccc(OC)c(OC)c1,-0.492,i,2.07
CCOc1ccc(N=c2scc(-c3ccccc3)n2CCO)cc1,0.75,nt,nt
O=C(NCCCN1CCCC1)c1ccc(CS(=O)(=O)c2ccc(Br)cc2)o1,nt,i,-0.461
O=C1C2C3C=CC(C4CC34)C2C(=O)N1c1cc(C(F)(F)F)ccc1Cl (stereo not drawn),nt,i,nt
Cc1nn(-c2ccccc2)c(Cl)c1/C=C1\SC(=S)NC1=O,-4.41*,nt,nt
COc1ccc(C2=NOC(C(=O)NCc3cccs3)C2)cc1OC (stereo not drawn),0.157,nt,nt
CC(C)(C)N1CC(COc2ccccc2)OC1=O (stereo not drawn),-8.9*,i,-0.818
O=[N+]([O-])c1ccccc1Oc1cccc(Oc2ccccc2[N+](=O)[O-])c1,nt,i,nt
COc1ccc(-c2n[nH]c(C)c2-c2ccc(Cl)cc2)c(O)c1,0.255,nt,nt
COc1ccccc1NC=C1C(=O)OC2(CCCCC2)OC1=O,-1.34,i,-6.87*
COC(=O)C1=C(C)NC2=C(C(=O)CCC2)C1c1ccccc1OC (stereo not drawn),nt,i,nt
COc1ccc(C(=O)Nc2cc(OC)cc(OC)c2)cc1,1.72*,nt,-1.67
CCOC(=O)c1c(C2COc3ccccc3O2)csc1NC(=O)c1ccc(OC)cc1 (stereo not drawn),nt,i,nt
COCCOC(=O)C1=C(C)NC2=C(C(=O)CCC2)C1c1ccc(N(C)C)cc1 (stereo not drawn),3.06*,i,-0.0312
Oc1cc(O)cc(/C=C/c2ccc(O)c(O)c2)c1,nt,+,nt
O=C(N1CCOCC1)N1c2ccccc2Sc2ccccc21,0.0329,nt,nt
Cc1ccc(S(=O)(=O)NCCOCCNS(=O)(=O)c2ccc(C)cc2)cc1,-0.506,i,0.593
